PubChem BioAssay (NCATS)
“And” between values parts separate entries of the source, which are not always exact repeats. Identical values can stand only once. Inconclusive results are not listed. The source made the active and inactive calls. Unless noted, calls follow the shape of the dose curve; as a rule, active = well fitted curve in the direction sought with a large enough effect; inconclusive = small, poorly fitted or top-dose-only effect, or another doubt; inactive = no such curve, though single readings can be large; an effect the other way counts as inactive or inconclusive.

Assays:
[1] = Primary qHTS for inhibitors of nuclear receptor binding SET domain protein 2 (NSD2) in an isogenic RCH-ACV NSD2 p.E1099K mutant (9B) (AID 1645876); also: nearly all actives have a fitted effect of over 70% in size
[2] = Primary qHTS for inhibitors of nuclear receptor binding SET domain protein 2 (NSD2) in an RCH-ACV wild type WT cells (2C) (AID 1645877); also: nearly all actives have a fitted effect of over 70% in size
[3] = target: Catechol O-methyltransferase (Homo sapiens) (UniProt P21964); experiment: Confirmatory Screen for Target Class Profiling of Small Molecule Inhibitors of Methyltransferases (AID 1745852; calls by dose curve; as to activity change, negative = inhibition: % is scaled to controls: 0 for no effect and ±100 for the full control effect); settings: MTase-Glo luminescence, SAH detection, recombinant enzyme; measured here: COMT max response; stronger effect = lower value
Sequence of Catechol O-methyltransferase (Homo sapiens) (P21964 whole entry, looked up): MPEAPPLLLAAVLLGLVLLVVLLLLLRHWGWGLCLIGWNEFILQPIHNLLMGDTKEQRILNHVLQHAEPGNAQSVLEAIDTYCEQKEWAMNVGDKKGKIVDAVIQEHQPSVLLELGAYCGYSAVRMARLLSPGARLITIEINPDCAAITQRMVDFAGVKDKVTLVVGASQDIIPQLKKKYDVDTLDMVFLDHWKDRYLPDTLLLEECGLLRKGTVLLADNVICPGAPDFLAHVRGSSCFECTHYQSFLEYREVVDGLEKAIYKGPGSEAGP

[4] = target: Guanidinoacetate N-methyltransferase (Homo sapiens) (UniProt Q14353); experiment: as above; settings: activity change, negative = inhibition: at 57.3 µM (top of the series) unless noted
[5] = target: Nicotinamide N-methyltransferase (Homo sapiens) (UniProt P40261); experiment: as above; settings: MTase-Glo luminescence, SAH detection, recombinant enzyme; measured here: NNMT max response; stronger effect = lower value
Sequence of Nicotinamide N-methyltransferase (Homo sapiens) (P40261 whole entry, looked up): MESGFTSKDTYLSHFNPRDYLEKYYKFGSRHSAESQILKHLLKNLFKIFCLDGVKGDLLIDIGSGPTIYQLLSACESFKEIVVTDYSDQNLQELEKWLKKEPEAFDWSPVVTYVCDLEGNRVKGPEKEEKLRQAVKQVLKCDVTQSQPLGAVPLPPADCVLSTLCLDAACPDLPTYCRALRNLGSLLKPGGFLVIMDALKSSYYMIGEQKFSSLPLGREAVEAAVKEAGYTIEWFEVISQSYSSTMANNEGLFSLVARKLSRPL

[6] = target: Phenylethanolamine N-methyltransferase (Homo sapiens) (UniProt P11086); experiment: as above; settings: MTase-Glo luminescence, SAH detection, recombinant enzyme; measured here: PNMT max response; stronger effect = lower value
Sequence of Phenylethanolamine N-methyltransferase (Homo sapiens) (P11086 whole entry, looked up): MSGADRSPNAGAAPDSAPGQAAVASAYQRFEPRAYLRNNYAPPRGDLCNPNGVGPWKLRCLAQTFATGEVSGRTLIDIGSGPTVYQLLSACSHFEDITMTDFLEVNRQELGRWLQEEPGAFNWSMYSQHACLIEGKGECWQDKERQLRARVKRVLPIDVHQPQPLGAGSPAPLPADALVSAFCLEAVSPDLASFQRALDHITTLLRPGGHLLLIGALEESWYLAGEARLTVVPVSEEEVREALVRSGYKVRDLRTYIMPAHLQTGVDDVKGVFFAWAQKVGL
Potency is read from the fitted curve at half-maximal effect.

Row | Structure (SMILES) | Potency [1] | Potency [2] | activity [3] | activity change, negative = inhibition [4] | activity [5] | activity [6] | Potency [4]
1 | CC(C)(OC1OC(CO)C(O)C(O)C1O)C1CCC(O)(CO)C2CC(O)C(C)(O)C2C1 (stereo not given) | inactive | inactive |  |  |  |  | 
2 | COc1ccc(/C=C/C(=O)O[C@@H]2[C@@H](OC(C)=O)[C@@H](OC(C)=O)[C@H](O[C@H]3[C@@H]4C=CO[C@@H](O[C@@H]5O[C@H](CO)[C@@H](O)[C@H](O)[C@H]5O)[C@@H]4[C@@]4(CO)O[C@@H]34)O[C@H]2C)cc1O | inactive | inactive | -68.6% | -5.06% [at 19.1 µM] | -11.7% | -9.65% | 
3 | OCc1ccccc1O[C@@H]1O[C@H](CO)[C@@H](O)[C@H](O)[C@H]1O | inactive | inactive |  |  |  |  | 
4 | CCc1nc(C(N)=O)c(Nc2ccc(N3CCC(N4CCN(C)CC4)CC3)c(OC)c2)nc1NC1CCOCC1 | 1.13 µM (active) and 2.63 µM (active) | 1.13 µM (active) and 2.63 µM (active) | -34.5% |  | -16.4% | -59.8% | 26600 nM (active)
5 | CC(C)(O)/C=C1/C(=O)C(C)(C)C(=O)C(C)(C)C1(O)O[C@@H]1O[C@H](COC(=O)c2cc(O)c(O)c(O)c2)[C@@H](O)[C@H](O)[C@H]1O (stereo not given in full) | inactive | inactive | -56.9% | -2.31% [at 19.1 µM] | -1.53% | -0.785% | 
6 | COc1cc(C2Oc3c(OC)cc(CCCO[C@@H]4O[C@H](CO)[C@@H](O)[C@H](O)[C@H]4O)cc3C2CO)ccc1O (stereo not given in full) | inactive | inactive | -72% | 2.87% [at 29.8 µM] | 0% | 4.57% | 
7 | COc1cc(C(O)C(CO)Oc2ccc(CCCO[C@@H]3O[C@@H](C)[C@H](O)[C@@H](O)[C@H]3O)cc2OC)ccc1O (stereo not given in full) | inactive | inactive | -72.8% | -3.44% [at 29.8 µM] | -3.89% | -4.24% | 
8 | CN(NC(=O)CC(=O)NN(C)C(=S)c1ccccc1)C(=S)c1ccccc1 | 40.9 nM (active) and 8.3 nM (active) | 40.9 nM (active) and 9.3 nM (active) |  |  |  |  | 
9 | C=C1C(O[C@@H]2O[C@H](CO)[C@@H](O)[C@H](O)[C@@H]2O)CC2C(C)(C)C(O)CCC2(C)C1CC/C(C)=C\CO (stereo not given in full) | inactive | inactive | -63.2% | 0% [at 29.8 µM] | 3.48% | 0.548% | 
10 | CC1(C)O[C@]23C[C@H]1C[C@H](OC(=O)c1ccoc1)[C@]2(C)[C@@H](OC(=O)c1ccoc1)CCC3(C)O (stereo not given in full) | inactive | inactive |  |  |  |  | 
11 | CC(CCC1C(C(=O)O)=CC(=O)CC1(C)C)O[C@@H]1O[C@H](CO)[C@@H](O)[C@H](O)[C@H]1O (stereo not given in full) | inactive | inactive | -82.7% | -6.33% | -5.15% | -4.16% | 
12 | CC1=CC(=O)CC(C)(C)C1CCC(C)OC1OC(COC(=O)c2cc(O)c(O)c(O)c2)C(O)C(O)C1O (stereo not given) | inactive | inactive | -58.9% | 0% [at 29.8 µM] | 2.37% | 0% | 
13 | C=C(C)[C@H]1C[C@@H](O)C(=C)CC[C@@H](O)C(=C)[C@@H](O)C1 | inactive | inactive | -67% | 0% | 4.34% | 4.62% | 
14 | C=C1[C@H]2[C@H](O[C@@H]3O[C@H](COC(=O)/C=C/c4cc(OC)c(O)c(OC)c4)[C@@H](O)[C@H](O)[C@H]3O)OC=C(C(=O)O)[C@H]2C[C@@H]1O | inactive | inactive | -50.9% | 0% [at 19.1 µM] | 0% | 5.16% | 
15 | CCCCC(=O)OCC(=O)[C@]1(O)Cc2c(O)c3c(c(O)c2[C@@H](O[C@H]2C[C@H](NC(=O)C(F)(F)F)[C@H](O)[C@H](C)O2)C1)C(=O)c1c(OC)cccc1C3=O | 263 nM (active) | 166 nM (active) |  |  |  |  | 
16 | CCOc1ccc(-c2ccc(Cn3c(CC(C)(C)C(=O)O)c(SC(C)(C)C)c4cc(OCc5ccc(C)cn5)ccc43)cc2)cn1 | inactive | inactive | -2.5% and 0.78% | -0.671% | -21.6% and -9.46% | -31.2% and -7.43% | inactive
17 | O=c1c2ccccc2nc2n1CCC2O (stereo not given) | inactive | inactive |  |  |  |  | 
18 | CC1=CC(=O)CC(C)(C)C1(O)CCC(C)O (stereo not given) | inactive | inactive | -75.7% | 2.94% | 0% | 4.65% | 
